# Hit rate of the full screen: of about 48,000 compounds, about 13,000 (27%) showed an effect of 50% or more. The list shows a part of the results.
# Tested on: Wolbachia pipientis
# Test: Anti-Wolbachia Cell-Based Screen
# Type: functional
# Set-up: scale not given: in the data most compounds retested in dose-response had high values
# Settings: 5 µM
row,Structure (SMILES),Percent Effect [%]
1,Cc1cc(NCc2cc3n(n2)CCCN(C(=O)C2CCC2)C3)ncn1,87.84
2,Cc1cc2n(n1)CC(CNC1CCN(CCc3ccccc3)CC1)CN2 (stereo not drawn),3.275
3,Cc1cc(NC2CCN(CC3CCCO3)CC2)n2nc(C)c(C)c2n1 (stereo not drawn),11.1
4,CCCn1ccc2cc(NC(=O)NCCn3cnnc3CC)ccc21,-13.76
5,O=C(NCc1ccccc1)c1nc2c(o1)CN(C(=O)c1cccnc1)C2.O=C(O)C(F)(F)F,-11.3
6,Cc1cc2nc(CO[C@H]3CN(C4CCN(C)CC4)C[C@H]3F)[nH]c2cc1C,-19.54
7,CCn1nc(C)c(C(C)Nc2cc(C3CCNCC3)nc(C)n2)c1C (stereo not drawn),97.89
8,CC(C)(C)c1c[nH]c([C@@H]2COCCN2C2CCNCC2)n1,-5.137
9,Cn1ccnc1CN1CCCN(C(=O)c2ccc3cc[nH]c3c2)CC1,138.1
10,Cc1nc(CN(C)Cc2cnc(N3CCOCC3)s2)no1,89.45
11,FC(F)(F)C1CN(Cc2cccc(-c3ccccn3)c2)CCO1 (stereo not drawn),75.31
12,O=C(C1=CC2(CCNCC2)c2ccccc21)N1CCCC1,-0.6834
13,CCS(=O)(=O)NCC1OCCc2cn(CC3CCOCC3)nc21 (stereo not drawn),-7.17
14,O=C(O)C(F)(F)F.O=C1COC2(COCCN(c3ccccn3)C2)CN1c1cccc(F)c1 (stereo not drawn),-5.368
15,CC(=O)N1CCCn2nc(CNc3cc(C)ncn3)cc2C1,18.58
16,CS(=O)(=O)N1CC[C@H]2C[C@@H](C(=O)N3CCOCC3)O[C@@H]2C1,-11.49
17,Cc1nn(C)c(C)c1NC(=O)CNc1cccc(CC(F)(F)F)c1,-3.048
18,CCS(=O)(=O)N1CCC2(CC(=O)N(c3cncnc3)C2)C1 (stereo not drawn),-9.187
19,COCc1nc2ncc3c(=O)n(-c4cccc(OC)c4)ccc3n2n1,97.73
20,CCOC(=O)CCCN1CCCC(C(=O)Nc2ccc(Cl)cn2)C1 (stereo not drawn),-9.707
21,CCOc1ccc(Cl)c(C(=O)N2CCCN(CC(N)=O)CC2)n1,93.33
22,Cc1nc(Cn2cncc(Br)c2=O)no1,4.078
23,O=S(=O)(N1CCOCC1)N1CCc2sccc2C1,7.177
24,CCN1CCC2(CC1)c1nc[nH]c1CCN2S(C)(=O)=O,-21.15
25,CCn1cc(C(=O)NCc2cccnc2N(C)Cc2ccccc2)cn1,2.697

row,Structure (SMILES),Percent Effect [%]
1,COCC1CN(C(=O)c2cccn2C)Cc2ncnn2C1 (stereo not drawn),-3.009
2,COC[C@H]1CN(CC2CC2)C(=O)[C@@H]2CCN(Cc3ccoc3)CC[C@H]12.O=C(O)C(F)(F)F,-27.64
3,COCc1ccc(CN[C@H]2C[C@@H](Cc3cc(CCO)on3)C2(C)C)o1,-18.1
4,CC(C)c1nc(C(=O)N2C[C@H](C(C)C)[C@@H](N)C2)cs1,-1.889
5,c1cc2c(cc1CN(Cc1nc(C3CC3)no1)C1CCCC1)OCO2,88.61
6,Fc1ccc(Oc2ccc(CNCC3CNc4ccnn4C3)cn2)cc1 (stereo not drawn),99.62
7,CNc1ncc(CN(C)C(=O)[C@@]23CNC[C@@H]2CN(C2CCCC2)C3)cn1,3.616
8,O=C(CCCn1cncn1)NC1(c2ccccc2)CCC1,-7.229
9,CC1CCCN(S(=O)(=O)NCc2ccccc2Cn2cncn2)C1 (stereo not drawn),105.5
10,CC(C)(C)n1cc(CNC2CCN(C(=O)c3ccncc3)CC2)cn1,-2.234
11,CC(C)NC(=O)NC(=O)C(C)N1CCN(C2CCN(C(C)C)CC2)CC1 (stereo not drawn),-25.53
12,CC(=O)Nc1cccc(C(=O)Nc2cnc3n2CCCC3)c1,-12.98
13,CCc1nc(C)cn1C(=O)Nc1ccc(F)cc1,113
14,Cc1nnc(NC(=O)CSCc2cc(=O)n3ccccc3n2)s1,113.7
15,Cc1nn2cccnc2c1C(=O)N1CCCC(Nc2ccccc2)C1 (stereo not drawn),-8.048
16,Cn1cnc(-c2nc(C(=O)NC3CC3)c3ccccn23)c1,-8.322
17,COCCO[C@H]1CCN(c2cc(OC)ncn2)[C@H]1Cc1cccnc1.O=C(O)C(F)(F)F,-7.888
18,CCOC(=O)c1cccc(N2CCCC3(CCC(=O)N(C4CC4)C3)C2)n1 (stereo not drawn),78.13
19,CS(=O)(=O)c1ccc(NC(=O)N2C[C@H](O)[C@@H](N3CCOCC3)C2)cc1,-0.5097
20,CC(C)(C)n1ncc2c(=O)[nH]c(N3CC(O)C3)nc21,23.02
21,COc1ccccc1[C@@H]1CN(Cc2cnc(N(C)C)nc2)C[C@H]1C(=O)O,-3.277
22,C[C@@H]1CN(C(=O)CCc2nncn2C)C[C@@]1(O)C1CCC1,-1.808
23,CCC1CCCCCN1C(=O)c1coc(S(=O)(=O)N(C)C)c1 (stereo not drawn),15.41
24,Cn1nc(C2CCCN(Cc3ccsc3)C2)c2nccnc21 (stereo not drawn),-5.788
25,Cc1n[nH]c(C)c1CCC(=O)NCC1COc2ccccc2C1 (stereo not drawn),-6.3

row,Structure (SMILES),Percent Effect [%]
1,Cn1c(=O)oc2ccc(NC(=O)N3CCSCC3)cc21,-14.24
2,O=C(CCN1CCCC1c1ccccn1)N1CCc2ccccc2C1 (stereo not drawn),1
3,CN(C)c1ccc(C(=O)N2CCCc3cc(OC(F)(F)F)ccc32)cn1,0.3128
4,CC(=O)NCCCNCc1cc(F)ccc1Br,10.59
5,CCC(CC#N)n1ccc(C(F)(F)F)n1 (stereo not drawn),100.1
6,CCN(Cc1csc(CS(C)(=O)=O)n1)c1cccc(F)c1,0.8671
7,COc1cccc(S(=O)(=O)CCNC(C)Cn2cccn2)c1 (stereo not drawn),-1.101
8,O=C(CCNS(=O)(=O)c1ccccc1)NCc1ccoc1,-4.508
9,CCc1ccc(C(=O)N2CCCC(c3noc(CC)n3)C2)o1 (stereo not drawn),3.526
10,Cc1ncc(CN2CCC3(CC2)CC(=O)N(C)C3)cn1,-13.29
11,Cc1ncsc1C(=O)N(C)Cc1ccncc1,-15.3
12,CN(Cc1cccc(OC(F)(F)F)c1)C(=O)c1ccncc1F,3.384
13,COCC(=O)N1CCC(c2cc(C(F)(F)F)n3ccnc3n2)CC1,-3.76
14,CC(=O)NC[C@]1(O)CCN(C(=O)c2ccc3c(c2)OCO3)C[C@H]1O,124.1
15,Cc1nc(C2CCN(C(=O)CO)CC2)cc(N2CCOCC2)n1,8.233
16,CN1CCOC(C(=O)Nc2nnc(Cc3ccc(F)cc3)[nH]2)C1 (stereo not drawn),-0.8523
17,O=C(CN1CCCC1Cn1cncn1)NCCOc1ccc(F)cc1 (stereo not drawn),135.9
18,C=C(C)CN1CCC(Nc2nc(C)ns2)CC1,3.989
19,COCC(=O)N1CCC2(CC1)COc1ccccc1S(=O)(=O)N(C)C2,78.61
20,O=C(Cc1ccsc1)NC1CCc2c(ccc(=O)n2CC2CC2)C1 (stereo not drawn),-22.09
21,Cc1nc(C)n(CC2CN(Cc3cccc(C#N)c3)CCO2)n1 (stereo not drawn),2.978
22,c1ccc(Cn2cncn2)c(CNCC2CNc3ccnn3C2)c1 (stereo not drawn),4.151
23,Cc1cccc(CNC2CC(=O)N(CCc3cccc(Cl)c3)C2)n1 (stereo not drawn),115.9
24,Cc1cccc(Cn2cc(C)c(N)n2)c1,142
25,Cn1cnc2c1C(COCC1CCOCC1)CN(Cc1ccccn1)C2.O=C(O)C(F)(F)F.O=C(O)C(F)(F)F.O=C(O)C(F)(F)F (stereo not drawn),-22.25

row,Structure (SMILES),Percent Effect [%]
1,CCN(CC)C(=O)c1ccc(Cl)c(NC(=O)c2csnn2)c1,102.3
2,COc1cccc2c1OCCCN(c1nc3c(c(=O)[nH]1)CCNCC3)C2,-4.298
3,Cc1ccc(N2CC[C@H]3OCC[C@@]3(C(=O)N3CCCO3)C2)nn1,93.84
4,CC(C)n1nc(CN2CCCCC2)c2c1CN(C(=O)c1ccno1)C2.O=C(O)C(F)(F)F,85.62
5,COc1cc(CNC2CCc3nc(C(C)C)nn3C2)cc2c1OCO2 (stereo not drawn),-4.906
6,Cc1ccc(S(=O)(=O)NC[C@H]2OC[C@@H](NCc3cccs3)[C@@H]2O)cc1,7.979
7,O=C(c1ccc[nH]1)N1Cc2nccn2CC(COc2cccnc2)C1 (stereo not drawn),86.9
8,Cc1oncc1C(=O)N1C[C@H]2CCCC(N(C)Cc3cccs3)[C@H]2C1.O=C(O)C(F)(F)F (stereo partly drawn),13.96
9,CCOc1ccc(OCC)c(NCc2cc(C)on2)c1,-0.4612
10,CN(C)C(=O)CS(=O)(=O)Cc1ccn(-c2cccc(F)c2)n1,3.991
11,O=C(NCCNc1ncccn1)Nc1cc(C(F)(F)F)c[nH]c1=O,-3.235
12,Cc1nn(-c2ccccc2)cc1C(=O)N1CCCN2CCCC2C1 (stereo not drawn),6.19
13,CC(C)c1ncc2c(n1)CN(Cc1ccc(C(N)=O)cc1)CC2,-9.095
14,Cc1cc(C)cc(CN2CCN(C(=O)COCC3CCCO3)CC2=O)c1 (stereo not drawn),-14.3
15,O=C(NCC1CCCO1)Nc1nnc(C(F)(F)F)s1 (stereo not drawn),131.1
16,CC1CCCN(Cc2c(C3CCOCC3)[nH]c3ncccc23)C1 (stereo not drawn),-13.09
17,O=C(C1CC1)N1CCN(c2ccc(-n3cncn3)nn2)CC1,7.785
18,COC(=O)c1ccc(NC(=O)CNCc2ccco2)cc1,-10.44
19,Cc1ccc(CNCc2nnc3n2CC(C(F)(F)F)CC3)cc1 (stereo not drawn),-7.096
20,O=C(O)C(F)(F)F.O=C(c1ccccc1)N1CCCn2c(CN3CCCCC3)nnc2C1,-7.245
21,CCN(CCc1nc2cc(C)ccc2[nH]1)C(=O)[C@@H](N)CCSC,1.745
22,CCNC(=O)N1C[C@@H]2OCC(=O)N(CC3CCCCC3)[C@@H]2C1,-5.369
23,CCC[C@@H](NC(N)=O)C(=O)N1CCc2ccccc2CC1,5.215

# From ChEMBL document CHEMBL3988442, “University of Dundee, Small-Polar-MMV Screening Library” (2021)
